This is an account of results in PMC7862700, “An all-to-all approach to the identification of sequence-specific readers for epigenetic DNA modifications on cytosine”.

Holding throughout (experiment): DAPPL (digital affinity profiling via proximity ligation, sequencing); 10 mM Tris-HCl pH 7.5, 50 mM NaCl, 1 mM DTT, 4% glycerol, room temperature, 30 min; GST-TFs on glutathione beads, 16-mer random dsDNA library, 0.1% formaldehyde crosslink after washing; high values mean tight binding
One assay addresses T1, FLI1 (Homo sapiens, UniProt Q01543 1-452).
T1 sequence: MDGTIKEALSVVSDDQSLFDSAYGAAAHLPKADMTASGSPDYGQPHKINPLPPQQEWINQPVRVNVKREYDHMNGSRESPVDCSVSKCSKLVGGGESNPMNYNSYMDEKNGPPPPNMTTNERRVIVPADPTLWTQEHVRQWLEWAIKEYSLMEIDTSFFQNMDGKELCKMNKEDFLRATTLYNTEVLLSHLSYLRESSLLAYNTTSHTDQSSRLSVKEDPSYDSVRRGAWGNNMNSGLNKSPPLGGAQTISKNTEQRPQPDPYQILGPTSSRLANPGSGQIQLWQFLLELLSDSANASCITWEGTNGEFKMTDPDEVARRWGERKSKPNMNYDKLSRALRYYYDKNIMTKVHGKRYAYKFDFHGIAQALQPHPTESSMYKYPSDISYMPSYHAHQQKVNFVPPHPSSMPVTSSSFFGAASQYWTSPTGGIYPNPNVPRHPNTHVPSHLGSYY
Particulars: protein: recombinant; tags: N-terminal GST; dsDNA, one strand shown. A digest of the protocol: (§1)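 Pools of DNA-barcoded human transcription factors, expressed in yeast as GST fusions on glutathione beads and combined with a tag-only sample, were incubated with 200 nmole of a 16-mer random double-stranded DNA library. Incubation took 30 min at room temperature in Tris/NaCl/DTT/glycerol buffer and was followed by washing, 0.1% formaldehyde crosslinking, proximity ligation (BsaI/T4 ligase, 1 h, 37 °C), PCR amplification and sequencing on an Illumina NextSeq500. Binding signal is the ratio of a hexamer's read frequency for a factor to its frequency for the tag-only sample.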

The target of a further assay is T2, ELK1 (Homo sapiens, UniProt P19419 1-428).
T2 sequence: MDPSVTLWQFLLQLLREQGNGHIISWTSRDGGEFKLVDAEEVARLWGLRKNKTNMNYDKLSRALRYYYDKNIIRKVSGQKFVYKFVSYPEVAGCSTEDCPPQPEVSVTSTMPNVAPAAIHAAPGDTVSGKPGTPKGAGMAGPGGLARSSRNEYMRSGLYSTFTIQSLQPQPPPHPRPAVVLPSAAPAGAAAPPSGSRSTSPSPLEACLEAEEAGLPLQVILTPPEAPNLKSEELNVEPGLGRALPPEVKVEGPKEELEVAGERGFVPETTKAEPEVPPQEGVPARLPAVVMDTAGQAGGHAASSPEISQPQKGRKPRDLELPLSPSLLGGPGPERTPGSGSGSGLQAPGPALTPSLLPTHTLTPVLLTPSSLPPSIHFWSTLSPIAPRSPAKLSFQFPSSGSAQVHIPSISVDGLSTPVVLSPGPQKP
Particulars: protein: recombinant; tags: N-terminal GST; dsDNA, one strand shown. A digest of the protocol:
as §1

Another assay has as its target T3, GABPA (Homo sapiens, UniProt Q06546 1-454).
T3 sequence: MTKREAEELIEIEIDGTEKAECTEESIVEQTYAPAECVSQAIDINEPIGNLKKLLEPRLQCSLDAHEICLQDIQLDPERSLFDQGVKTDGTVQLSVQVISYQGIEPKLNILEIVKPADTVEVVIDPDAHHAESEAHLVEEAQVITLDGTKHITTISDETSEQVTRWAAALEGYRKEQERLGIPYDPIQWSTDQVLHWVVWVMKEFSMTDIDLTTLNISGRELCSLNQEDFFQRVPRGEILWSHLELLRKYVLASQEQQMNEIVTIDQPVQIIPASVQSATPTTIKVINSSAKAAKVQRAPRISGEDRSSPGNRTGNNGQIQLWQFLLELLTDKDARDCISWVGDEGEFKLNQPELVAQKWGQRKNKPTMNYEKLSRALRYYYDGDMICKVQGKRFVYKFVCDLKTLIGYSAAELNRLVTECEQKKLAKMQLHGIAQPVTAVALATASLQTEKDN
Particulars: protein: recombinant; tags: N-terminal GST; dsDNA, one strand shown. A digest of the protocol: as §1

In the next assay the target is T4, ERG (Homo sapiens, UniProt P11308 1-479).
T4 sequence: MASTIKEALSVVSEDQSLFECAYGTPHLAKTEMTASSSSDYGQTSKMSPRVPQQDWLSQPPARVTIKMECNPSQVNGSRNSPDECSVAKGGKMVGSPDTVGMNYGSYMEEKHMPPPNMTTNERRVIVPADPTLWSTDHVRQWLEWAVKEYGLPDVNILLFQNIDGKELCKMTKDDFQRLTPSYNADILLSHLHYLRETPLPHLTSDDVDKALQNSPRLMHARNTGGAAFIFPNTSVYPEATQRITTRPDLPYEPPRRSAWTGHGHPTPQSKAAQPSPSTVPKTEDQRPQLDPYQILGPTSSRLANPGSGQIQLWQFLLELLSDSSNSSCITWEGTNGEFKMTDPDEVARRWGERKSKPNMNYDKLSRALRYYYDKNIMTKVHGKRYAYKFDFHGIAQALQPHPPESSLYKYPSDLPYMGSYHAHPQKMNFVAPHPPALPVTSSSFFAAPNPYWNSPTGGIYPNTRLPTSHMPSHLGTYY
Conditions: protein: recombinant; tags: N-terminal GST; dsDNA, one strand shown. A digest of the protocol:
as §1

For the next assay, the target named is ELF1 (Homo sapiens, UniProt P32519 1-619). Conditions: protein: recombinant; tags: N-terminal GST; dsDNA, one strand shown. A digest of the protocol: as §1
The next assay deals with T5, EHF (Homo sapiens, UniProt Q9NZC4 1-300).
T5 sequence: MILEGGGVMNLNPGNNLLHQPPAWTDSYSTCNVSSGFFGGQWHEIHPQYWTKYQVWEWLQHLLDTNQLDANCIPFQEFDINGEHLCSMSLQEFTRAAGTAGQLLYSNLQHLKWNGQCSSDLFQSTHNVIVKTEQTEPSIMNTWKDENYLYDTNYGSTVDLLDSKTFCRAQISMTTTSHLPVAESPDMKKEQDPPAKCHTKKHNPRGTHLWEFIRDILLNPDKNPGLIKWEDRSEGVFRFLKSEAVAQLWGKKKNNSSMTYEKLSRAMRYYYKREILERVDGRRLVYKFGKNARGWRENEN
Conditions: protein: recombinant; tags: N-terminal GST; dsDNA, one strand shown. The method, boiled down:
as §1

For the next assay, the target named is SPI1 (Homo sapiens, UniProt P17947 1-270). Conditions: protein: recombinant; tags: N-terminal GST; dsDNA, one strand shown. A digest of the protocol:
as §1

Another assay deals with T6, ELK3 (Homo sapiens, UniProt P41970 1-407).
T6 sequence: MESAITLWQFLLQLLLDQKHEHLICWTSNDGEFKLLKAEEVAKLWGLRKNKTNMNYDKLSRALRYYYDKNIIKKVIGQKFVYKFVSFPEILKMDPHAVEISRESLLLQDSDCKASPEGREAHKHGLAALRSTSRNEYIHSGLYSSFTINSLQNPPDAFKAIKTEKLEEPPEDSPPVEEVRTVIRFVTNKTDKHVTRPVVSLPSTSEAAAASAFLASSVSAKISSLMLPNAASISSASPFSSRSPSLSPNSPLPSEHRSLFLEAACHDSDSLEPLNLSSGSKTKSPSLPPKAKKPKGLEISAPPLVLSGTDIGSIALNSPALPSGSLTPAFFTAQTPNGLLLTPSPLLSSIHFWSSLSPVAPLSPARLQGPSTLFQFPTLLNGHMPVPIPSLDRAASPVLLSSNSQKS
Particulars: protein: recombinant; tags: N-terminal GST; dsDNA, one strand shown. The method, boiled down:
as §1

In a further assay the target is T7, FEV (Homo sapiens, UniProt Q99581 1-238).
T7 sequence: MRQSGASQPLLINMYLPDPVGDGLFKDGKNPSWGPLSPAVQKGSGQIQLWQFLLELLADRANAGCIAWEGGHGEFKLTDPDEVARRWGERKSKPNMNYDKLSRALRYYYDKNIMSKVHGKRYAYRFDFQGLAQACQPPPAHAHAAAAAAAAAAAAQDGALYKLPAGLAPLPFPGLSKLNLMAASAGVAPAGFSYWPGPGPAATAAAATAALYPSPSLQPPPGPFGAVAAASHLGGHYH
Particulars: protein: recombinant; tags: N-terminal GST; dsDNA, one strand shown. A digest of the protocol:
as §1

A further assay concerns the target ETV5 (Homo sapiens, UniProt P41161 1-510). Conditions: protein: recombinant; tags: N-terminal GST; dsDNA, one strand shown. A digest of the protocol: as §1
The next assay deals with HSF1 (Homo sapiens, UniProt Q00613 1-529). Particulars: protein: recombinant; tags: N-terminal GST; chain copies: 3; dsDNA, one strand shown. A digest of the protocol: as §1
Another assay has as its target T8, SPIC (Homo sapiens, UniProt Q8N5J4 1-248).
T8 sequence: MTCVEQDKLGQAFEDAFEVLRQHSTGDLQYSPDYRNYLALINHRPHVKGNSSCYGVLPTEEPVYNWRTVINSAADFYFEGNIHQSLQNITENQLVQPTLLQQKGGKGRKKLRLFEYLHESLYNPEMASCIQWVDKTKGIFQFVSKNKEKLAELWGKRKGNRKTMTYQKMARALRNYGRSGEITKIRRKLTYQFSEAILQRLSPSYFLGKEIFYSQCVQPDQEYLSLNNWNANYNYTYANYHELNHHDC
Conditions: protein: recombinant; tags: N-terminal GST; dsDNA, one strand shown. A digest of the protocol: as §1

Another assay concerns the target ELF4 (Homo sapiens, UniProt Q99607 1-663). Particulars: protein: recombinant; tags: N-terminal GST; dsDNA, one strand shown. The method, boiled down:
as §1

The next assay concerns the target T9, ELK4 (Homo sapiens, UniProt P28324-2 1-405).
T9 sequence: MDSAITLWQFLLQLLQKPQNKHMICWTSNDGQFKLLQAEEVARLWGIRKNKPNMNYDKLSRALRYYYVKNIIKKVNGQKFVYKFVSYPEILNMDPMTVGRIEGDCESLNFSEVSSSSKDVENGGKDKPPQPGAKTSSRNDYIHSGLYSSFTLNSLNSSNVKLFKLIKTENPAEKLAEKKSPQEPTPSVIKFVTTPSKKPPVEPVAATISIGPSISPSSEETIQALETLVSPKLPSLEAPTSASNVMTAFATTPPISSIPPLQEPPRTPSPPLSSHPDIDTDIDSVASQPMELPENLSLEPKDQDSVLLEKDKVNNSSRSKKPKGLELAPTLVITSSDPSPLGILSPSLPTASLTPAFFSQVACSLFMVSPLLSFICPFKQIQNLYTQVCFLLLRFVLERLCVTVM
Particulars: protein: recombinant; tags: N-terminal GST; dsDNA, one strand shown. The method, boiled down: as §1

Another assay deals with T10, ETV2 (Homo sapiens, UniProt O00321 1-342).
T10 sequence: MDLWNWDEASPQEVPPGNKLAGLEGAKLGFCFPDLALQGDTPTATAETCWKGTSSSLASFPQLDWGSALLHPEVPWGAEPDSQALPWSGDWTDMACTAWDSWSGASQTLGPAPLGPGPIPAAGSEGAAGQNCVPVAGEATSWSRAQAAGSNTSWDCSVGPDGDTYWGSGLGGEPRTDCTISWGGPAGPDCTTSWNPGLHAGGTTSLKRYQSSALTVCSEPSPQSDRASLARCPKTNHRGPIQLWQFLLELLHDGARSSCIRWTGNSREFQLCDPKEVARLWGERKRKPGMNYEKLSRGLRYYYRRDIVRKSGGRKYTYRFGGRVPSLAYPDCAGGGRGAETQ
Particulars: protein: recombinant; tags: N-terminal GST; dsDNA, one strand shown. A digest of the protocol:
as §1

The next assay deals with T11, ELF3 (Homo sapiens, UniProt P78545 1-371).
T11 sequence: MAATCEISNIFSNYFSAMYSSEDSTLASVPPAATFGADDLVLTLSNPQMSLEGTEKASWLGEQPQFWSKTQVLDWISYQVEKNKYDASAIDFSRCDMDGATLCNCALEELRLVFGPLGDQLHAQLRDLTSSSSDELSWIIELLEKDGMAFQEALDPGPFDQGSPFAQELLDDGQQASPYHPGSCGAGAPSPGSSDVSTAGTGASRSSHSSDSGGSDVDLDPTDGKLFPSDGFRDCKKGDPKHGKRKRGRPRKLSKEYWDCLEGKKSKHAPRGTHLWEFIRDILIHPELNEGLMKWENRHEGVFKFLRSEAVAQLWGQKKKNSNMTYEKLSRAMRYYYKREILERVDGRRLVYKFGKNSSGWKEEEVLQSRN
Particulars: protein: recombinant; tags: N-terminal GST; dsDNA, one strand shown. The method, boiled down: as §1

In the next assay the target is CRX (Homo sapiens, UniProt O43186 1-299). Particulars: protein: recombinant; tags: N-terminal GST; dsDNA, one strand shown. A digest of the protocol: as §1
In the next assay the target is ETV1 (Homo sapiens, UniProt P50549 1-477). Conditions: protein: recombinant; tags: N-terminal GST; dsDNA, one strand shown. The method, boiled down: as §1
Sequence of ETV1 (P50549 whole entry): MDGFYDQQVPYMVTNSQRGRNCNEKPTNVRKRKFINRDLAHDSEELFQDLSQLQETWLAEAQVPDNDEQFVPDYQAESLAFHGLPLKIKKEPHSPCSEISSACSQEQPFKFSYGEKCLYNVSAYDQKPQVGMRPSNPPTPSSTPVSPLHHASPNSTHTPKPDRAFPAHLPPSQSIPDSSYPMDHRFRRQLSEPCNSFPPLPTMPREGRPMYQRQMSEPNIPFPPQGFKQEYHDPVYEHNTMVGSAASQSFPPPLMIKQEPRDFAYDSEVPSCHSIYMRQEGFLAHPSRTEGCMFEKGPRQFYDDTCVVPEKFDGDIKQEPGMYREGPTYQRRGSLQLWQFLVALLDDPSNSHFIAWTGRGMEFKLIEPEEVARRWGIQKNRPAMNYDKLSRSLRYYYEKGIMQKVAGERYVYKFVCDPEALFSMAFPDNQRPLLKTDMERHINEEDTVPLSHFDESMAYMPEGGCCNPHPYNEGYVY

Sequence of ELF1 (P32519 whole entry): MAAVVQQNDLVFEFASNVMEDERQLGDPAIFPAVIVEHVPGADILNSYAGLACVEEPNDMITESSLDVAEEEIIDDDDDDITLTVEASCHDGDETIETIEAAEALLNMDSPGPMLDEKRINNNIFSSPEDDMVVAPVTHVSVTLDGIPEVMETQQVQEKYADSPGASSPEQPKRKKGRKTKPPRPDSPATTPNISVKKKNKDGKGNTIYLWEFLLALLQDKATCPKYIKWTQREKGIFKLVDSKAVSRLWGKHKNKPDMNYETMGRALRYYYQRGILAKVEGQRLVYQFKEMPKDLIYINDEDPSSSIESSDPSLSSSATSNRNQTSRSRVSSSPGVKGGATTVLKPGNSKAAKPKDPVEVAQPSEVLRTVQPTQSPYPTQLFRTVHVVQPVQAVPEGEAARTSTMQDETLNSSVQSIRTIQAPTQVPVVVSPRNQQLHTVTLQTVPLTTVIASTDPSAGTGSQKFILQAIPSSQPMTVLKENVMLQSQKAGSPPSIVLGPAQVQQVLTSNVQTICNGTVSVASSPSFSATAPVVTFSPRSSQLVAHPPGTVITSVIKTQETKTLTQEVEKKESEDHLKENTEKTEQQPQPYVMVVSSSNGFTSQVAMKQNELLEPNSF
Sequence of HSF1 (Q00613 whole entry): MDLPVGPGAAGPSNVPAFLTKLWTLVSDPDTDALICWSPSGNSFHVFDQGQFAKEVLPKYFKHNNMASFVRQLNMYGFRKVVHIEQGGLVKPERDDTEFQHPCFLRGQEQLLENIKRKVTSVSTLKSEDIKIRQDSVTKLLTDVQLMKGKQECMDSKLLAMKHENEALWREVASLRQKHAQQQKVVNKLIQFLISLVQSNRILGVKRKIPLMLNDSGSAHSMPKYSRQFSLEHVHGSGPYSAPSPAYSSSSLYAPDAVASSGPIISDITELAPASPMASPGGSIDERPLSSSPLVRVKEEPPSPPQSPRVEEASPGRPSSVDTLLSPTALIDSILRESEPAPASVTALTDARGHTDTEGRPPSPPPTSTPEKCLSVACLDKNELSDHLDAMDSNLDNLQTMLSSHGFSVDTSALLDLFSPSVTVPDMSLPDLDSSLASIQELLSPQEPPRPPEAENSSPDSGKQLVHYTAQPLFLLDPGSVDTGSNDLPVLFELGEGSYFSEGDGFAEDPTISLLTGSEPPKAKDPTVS
Sequence of ELF4 (Q99607 whole entry): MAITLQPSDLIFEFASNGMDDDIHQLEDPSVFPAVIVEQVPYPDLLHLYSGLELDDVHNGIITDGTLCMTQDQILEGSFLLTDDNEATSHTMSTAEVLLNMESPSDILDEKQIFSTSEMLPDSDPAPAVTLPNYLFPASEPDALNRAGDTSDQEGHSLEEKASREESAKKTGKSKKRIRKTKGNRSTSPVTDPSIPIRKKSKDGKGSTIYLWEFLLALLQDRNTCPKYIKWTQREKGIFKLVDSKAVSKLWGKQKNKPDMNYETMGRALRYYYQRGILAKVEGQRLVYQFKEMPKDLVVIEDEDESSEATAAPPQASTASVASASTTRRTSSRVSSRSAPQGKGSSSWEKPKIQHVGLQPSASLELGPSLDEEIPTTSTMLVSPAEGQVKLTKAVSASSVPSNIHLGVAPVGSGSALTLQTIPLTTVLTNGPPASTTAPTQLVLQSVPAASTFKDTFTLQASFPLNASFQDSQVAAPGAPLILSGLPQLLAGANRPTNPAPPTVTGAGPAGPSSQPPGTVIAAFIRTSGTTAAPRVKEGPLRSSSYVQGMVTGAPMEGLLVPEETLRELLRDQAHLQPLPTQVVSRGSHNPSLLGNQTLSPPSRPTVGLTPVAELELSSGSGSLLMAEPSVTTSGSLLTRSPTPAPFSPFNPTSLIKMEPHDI
Sequence of ETV5 (P41161 whole entry): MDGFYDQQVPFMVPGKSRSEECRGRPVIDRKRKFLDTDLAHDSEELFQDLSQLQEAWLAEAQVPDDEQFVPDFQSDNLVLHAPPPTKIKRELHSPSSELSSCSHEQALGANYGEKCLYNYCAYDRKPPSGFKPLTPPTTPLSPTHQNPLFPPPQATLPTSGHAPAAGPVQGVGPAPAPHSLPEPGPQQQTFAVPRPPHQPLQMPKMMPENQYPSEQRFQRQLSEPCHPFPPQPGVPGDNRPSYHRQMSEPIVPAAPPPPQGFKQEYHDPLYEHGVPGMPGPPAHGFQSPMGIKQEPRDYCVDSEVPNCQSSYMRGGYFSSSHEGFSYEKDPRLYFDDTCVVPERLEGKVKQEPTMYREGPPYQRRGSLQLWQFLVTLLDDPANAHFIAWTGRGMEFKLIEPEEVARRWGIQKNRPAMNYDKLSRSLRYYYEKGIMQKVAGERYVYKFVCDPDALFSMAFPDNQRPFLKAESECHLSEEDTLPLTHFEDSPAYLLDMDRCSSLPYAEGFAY
Sequence of CRX (O43186 whole entry): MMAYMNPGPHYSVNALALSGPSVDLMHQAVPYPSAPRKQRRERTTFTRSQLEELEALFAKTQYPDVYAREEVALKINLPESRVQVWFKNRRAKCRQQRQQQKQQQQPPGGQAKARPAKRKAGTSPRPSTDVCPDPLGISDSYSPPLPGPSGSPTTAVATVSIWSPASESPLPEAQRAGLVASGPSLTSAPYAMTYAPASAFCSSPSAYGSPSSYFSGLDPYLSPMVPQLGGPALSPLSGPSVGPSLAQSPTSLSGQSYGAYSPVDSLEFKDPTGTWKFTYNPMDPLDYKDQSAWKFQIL

Consider ATCATT, for which the binding signal with FLI1 was 1.07 fold enrichment (6-mer frequency, TF over GST control); with ELK1, 1.05 fold enrichment (6-mer frequency, TF over GST control); with GABPA, 1.06 fold enrichment (6-mer frequency, TF over GST control); in the assay with ERG, 1.02 fold enrichment (6-mer frequency, TF over GST control); in the assay with ELF1 it was 1.05 fold enrichment (6-mer frequency, TF over GST control); with EHF, 1.01 fold enrichment (6-mer frequency, TF over GST control). Also, the binding signal with SPI1 is 1.05 fold enrichment (6-mer frequency, TF over GST control); with ELK3, 1.01 fold enrichment (6-mer frequency, TF over GST control); with FEV, 1.08 fold enrichment (6-mer frequency, TF over GST control); with ETV5, 1.07 fold enrichment (6-mer frequency, TF over GST control); with HSF1 it was 1.18 fold enrichment (6-mer frequency, TF over GST control); in the assay with SPIC, 1.01 fold enrichment (6-mer frequency, TF over GST control). For the same sequence, the binding signal in the assay with ELF4 was 1.05 fold enrichment (6-mer frequency, TF over GST control); with ELK4, 1.06 fold enrichment (6-mer frequency, TF over GST control); with ETV2 it was 1.15 fold enrichment (6-mer frequency, TF over GST control); in the assay with ELF3, 1.05 fold enrichment (6-mer frequency, TF over GST control); with CRX, 1.28 fold enrichment (6-mer frequency, TF over GST control); with ETV1, 1.06 fold enrichment (6-mer frequency, TF over GST control).
